The full ranking holds about 4,100 sequences; the median of “RBNS R-value (6-mer enrichment in protein-bound RNA vs input library)” is about 0.99, and the highest 2% start at about 1.4. The sample as a whole holds a higher share of the highest values than the screen did.
System: PfIESI-1 RRM domain (Plasmodium falciparum ortholog aa 875-1232, GST fusion)
Test: RBNS R-value (6-mer enrichment in protein-bound RNA vs input library) (ratio); higher = stronger binding preference; the methods of the paper give 50 / 100 / 500 nM protein instead
Experimental: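 RNA Bind-n-Seq: recombinant GST-tagged IESI-1 RRM domain was incubated at room temperature with a random 40-nt in vitro transcribed RNA library at 250, 500 or 1000 nM protein. Bound RNA was pulled down on glutathione beads and sequenced. R-value is the enrichment of each 6-mer in the bound RNA relative to the input library. Each 6-mer sits inside the random 40-mer context, not as an isolated oligo. Values are replicate 1 only.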

CAUAAU
RBNS R-value (protein concentration: 250 nM): 0.76
RBNS R-value (protein concentration: 500 nM): 0.795
RBNS R-value (protein concentration: 1000 nM): 0.73

ACCUAU
RBNS R-value (protein concentration: 250 nM): 0.891
RBNS R-value (protein concentration: 500 nM): 0.846
RBNS R-value (protein concentration: 1000 nM): 0.828

UGAUUC
RBNS R-value (protein concentration: 250 nM): 2.44
RBNS R-value (protein concentration: 500 nM): 2.61
RBNS R-value (protein concentration: 1000 nM): 1.97

GAAAAC
RBNS R-value (protein concentration: 250 nM): 1.2
RBNS R-value (protein concentration: 500 nM): 1.32
RBNS R-value (protein concentration: 1000 nM): 1.24

UUGAUC
RBNS R-value (protein concentration: 250 nM): 1.32
RBNS R-value (protein concentration: 500 nM): 1.35
RBNS R-value (protein concentration: 1000 nM): 1.22

GGUGAA
RBNS R-value (protein concentration: 250 nM): 0.997
RBNS R-value (protein concentration: 500 nM): 1.06
RBNS R-value (protein concentration: 1000 nM): 1.06

AGAAAA
RBNS R-value (protein concentration: 250 nM): 1.27
RBNS R-value (protein concentration: 500 nM): 1.48
RBNS R-value (protein concentration: 1000 nM): 1.35

UGAGAC
RBNS R-value (protein concentration: 250 nM): 1.16
RBNS R-value (protein concentration: 500 nM): 1.17
RBNS R-value (protein concentration: 1000 nM): 1.15

UGAUCC
RBNS R-value (protein concentration: 250 nM): 1.38
RBNS R-value (protein concentration: 500 nM): 1.38
RBNS R-value (protein concentration: 1000 nM): 1.26

UGAUUA
RBNS R-value (protein concentration: 250 nM): 2.21
RBNS R-value (protein concentration: 500 nM): 2.58
RBNS R-value (protein concentration: 1000 nM): 1.94

CUCCUU
RBNS R-value (protein concentration: 250 nM): 0.894
RBNS R-value (protein concentration: 500 nM): 0.809
RBNS R-value (protein concentration: 1000 nM): 0.869

ACGAUC
RBNS R-value (protein concentration: 250 nM): 0.952
RBNS R-value (protein concentration: 500 nM): 0.918
RBNS R-value (protein concentration: 1000 nM): 0.959

ACUUGA
RBNS R-value (protein concentration: 250 nM): 1.42
RBNS R-value (protein concentration: 500 nM): 1.46
RBNS R-value (protein concentration: 1000 nM): 1.34

GGAUGA
RBNS R-value (protein concentration: 250 nM): 1.23
RBNS R-value (protein concentration: 500 nM): 1.25
RBNS R-value (protein concentration: 1000 nM): 1.17

CAUUCC
RBNS R-value (protein concentration: 250 nM): 1.04
RBNS R-value (protein concentration: 500 nM): 0.997
RBNS R-value (protein concentration: 1000 nM): 1.05

GUUGAU
RBNS R-value (protein concentration: 250 nM): 1.71
RBNS R-value (protein concentration: 500 nM): 1.81
RBNS R-value (protein concentration: 1000 nM): 1.51

CGAUCC
RBNS R-value (protein concentration: 250 nM): 1.08
RBNS R-value (protein concentration: 500 nM): 1.01
RBNS R-value (protein concentration: 1000 nM): 1.06

UGUCAG
RBNS R-value (protein concentration: 250 nM): 0.921
RBNS R-value (protein concentration: 500 nM): 0.924
RBNS R-value (protein concentration: 1000 nM): 0.976

GCCUGC
RBNS R-value (protein concentration: 250 nM): 1.12
RBNS R-value (protein concentration: 500 nM): 1
RBNS R-value (protein concentration: 1000 nM): 1.06

CUCAGG
RBNS R-value (protein concentration: 250 nM): 1.03
RBNS R-value (protein concentration: 500 nM): 1.04
RBNS R-value (protein concentration: 1000 nM): 1.09

CGUGAA
RBNS R-value (protein concentration: 250 nM): 0.992
RBNS R-value (protein concentration: 500 nM): 1.03
RBNS R-value (protein concentration: 1000 nM): 1.05

UAUAGC
RBNS R-value (protein concentration: 250 nM): 0.876
RBNS R-value (protein concentration: 500 nM): 0.87
RBNS R-value (protein concentration: 1000 nM): 0.833

AGUGAA
RBNS R-value (protein concentration: 250 nM): 0.981
RBNS R-value (protein concentration: 500 nM): 1.04
RBNS R-value (protein concentration: 1000 nM): 1.05

GGAUUG
RBNS R-value (protein concentration: 250 nM): 1.02
RBNS R-value (protein concentration: 500 nM): 1.02
RBNS R-value (protein concentration: 1000 nM): 1.02

CAAAUC
RBNS R-value (protein concentration: 250 nM): 0.911
RBNS R-value (protein concentration: 500 nM): 0.973
RBNS R-value (protein concentration: 1000 nM): 0.983

UCCUUU
RBNS R-value (protein concentration: 250 nM): 0.883
RBNS R-value (protein concentration: 500 nM): 0.825
RBNS R-value (protein concentration: 1000 nM): 0.875

UGCCCG
RBNS R-value (protein concentration: 250 nM): 1.32
RBNS R-value (protein concentration: 500 nM): 1.16
RBNS R-value (protein concentration: 1000 nM): 1.2

UUUUGU
RBNS R-value (protein concentration: 250 nM): 0.909
RBNS R-value (protein concentration: 500 nM): 0.927
RBNS R-value (protein concentration: 1000 nM): 0.922

UUGACU
RBNS R-value (protein concentration: 250 nM): 1.07
RBNS R-value (protein concentration: 500 nM): 1.06
RBNS R-value (protein concentration: 1000 nM): 1.05

CUCUAC
RBNS R-value (protein concentration: 250 nM): 0.858
RBNS R-value (protein concentration: 500 nM): 0.793
RBNS R-value (protein concentration: 1000 nM): 0.813

GCUGAG
RBNS R-value (protein concentration: 250 nM): 1.09
RBNS R-value (protein concentration: 500 nM): 1.07
RBNS R-value (protein concentration: 1000 nM): 1.1

AUGAGC
RBNS R-value (protein concentration: 250 nM): 1.14
RBNS R-value (protein concentration: 500 nM): 1.16
RBNS R-value (protein concentration: 1000 nM): 1.1

CUUAUA
RBNS R-value (protein concentration: 250 nM): 0.758
RBNS R-value (protein concentration: 500 nM): 0.723
RBNS R-value (protein concentration: 1000 nM): 0.711

CAAUGA
RBNS R-value (protein concentration: 250 nM): 1.34
RBNS R-value (protein concentration: 500 nM): 1.41
RBNS R-value (protein concentration: 1000 nM): 1.24

CUCGUG
RBNS R-value (protein concentration: 250 nM): 0.979
RBNS R-value (protein concentration: 500 nM): 0.913
RBNS R-value (protein concentration: 1000 nM): 0.998

CUCAAC
RBNS R-value (protein concentration: 250 nM): 0.907
RBNS R-value (protein concentration: 500 nM): 0.891
RBNS R-value (protein concentration: 1000 nM): 0.925

ACCCGG
RBNS R-value (protein concentration: 250 nM): 1.44
RBNS R-value (protein concentration: 500 nM): 1.25
RBNS R-value (protein concentration: 1000 nM): 1.32

UCUAGU
RBNS R-value (protein concentration: 250 nM): 0.878
RBNS R-value (protein concentration: 500 nM): 0.906
RBNS R-value (protein concentration: 1000 nM): 0.899

AAAUAG
RBNS R-value (protein concentration: 250 nM): 0.904
RBNS R-value (protein concentration: 500 nM): 1.06
RBNS R-value (protein concentration: 1000 nM): 0.986

CAAUGC
RBNS R-value (protein concentration: 250 nM): 0.943
RBNS R-value (protein concentration: 500 nM): 0.936
RBNS R-value (protein concentration: 1000 nM): 0.955

GCUUGU
RBNS R-value (protein concentration: 250 nM): 0.92
RBNS R-value (protein concentration: 500 nM): 0.92
RBNS R-value (protein concentration: 1000 nM): 0.939

GAUGAU
RBNS R-value (protein concentration: 250 nM): 2.43
RBNS R-value (protein concentration: 500 nM): 2.58
RBNS R-value (protein concentration: 1000 nM): 1.9

UUGGGU
RBNS R-value (protein concentration: 250 nM): 0.975
RBNS R-value (protein concentration: 500 nM): 0.933
RBNS R-value (protein concentration: 1000 nM): 0.982

AGAGAG
RBNS R-value (protein concentration: 250 nM): 1.19
RBNS R-value (protein concentration: 500 nM): 1.25
RBNS R-value (protein concentration: 1000 nM): 1.24

CGAUUC
RBNS R-value (protein concentration: 250 nM): 1.25
RBNS R-value (protein concentration: 500 nM): 1.25
RBNS R-value (protein concentration: 1000 nM): 1.2

GAUGAC
RBNS R-value (protein concentration: 250 nM): 1.8
RBNS R-value (protein concentration: 500 nM): 1.8
RBNS R-value (protein concentration: 1000 nM): 1.51

CUUUGA
RBNS R-value (protein concentration: 250 nM): 1.35
RBNS R-value (protein concentration: 500 nM): 1.41
RBNS R-value (protein concentration: 1000 nM): 1.26

CAGAAU
RBNS R-value (protein concentration: 250 nM): 1.12
RBNS R-value (protein concentration: 500 nM): 1.18
RBNS R-value (protein concentration: 1000 nM): 1.15

CGGGUC
RBNS R-value (protein concentration: 250 nM): 1.03
RBNS R-value (protein concentration: 500 nM): 0.928
RBNS R-value (protein concentration: 1000 nM): 1.06

GCGAUG
RBNS R-value (protein concentration: 250 nM): 1.37
RBNS R-value (protein concentration: 500 nM): 1.39
RBNS R-value (protein concentration: 1000 nM): 1.28

AGGGAG
RBNS R-value (protein concentration: 250 nM): 1.09
RBNS R-value (protein concentration: 500 nM): 1.11
RBNS R-value (protein concentration: 1000 nM): 1.06

GGAUUU
RBNS R-value (protein concentration: 250 nM): 1.03
RBNS R-value (protein concentration: 500 nM): 1.02
RBNS R-value (protein concentration: 1000 nM): 1.02
